Reference: PubChem BioAssay AID743093 (The Scripps Research Institute Molecular Screening Center, 2013)
Screen size: about 150,000 compounds; about 100 (0.067%) were called active. Only a selection was taken, and actives are over-represented in it overall. Unmarked numbers belong to inactive results.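 The calls were made as follows: active = inhibition above the mean plus 3 SD of compounds within the control limits, set per campaign (cut at about 38% in these data); inactive = the rest.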

assay: reduced ATP in mature Plasmodium gametocytes – ATP luminescence, HTS, primary screen (AID 743093);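 also: 0% = DMSO wells and 100% = medium only without gametocytes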; settings: P. falciparum stage V gametocytes, 24 h, at 10.9 µM, active compounds read high

Row | SMILES | inhibition
1 | N#C/C(=C\c1ccc(-c2cccc([N+](=O)[O-])c2)o1)C(=O)NCCN1CCOCC1 | -28.5%
2 | CN(Cc1ccccc1)Cc1ccccc1F | 19.5%
3 | CCC(C)CCN1CCN=C1N(C)C (stereo not drawn) | 4.3%
4 | CCOC(=O)c1cnc(COc2ccccc2Cl)[nH]c1=O | -10.2%
5 | Cc1cc(C)n(-c2ccc3nncn3n2)n1 | 38.2% (active)
6 | CCOC(=O)[C@H]1[C@H]2COc3cc(OC)ccc3[C@@H]2N2C(=O)CN(Cc3ccc(Cl)cc3)C(=O)[C@@]12C | -23.5%
7 | COc1ccc(NC(=O)CS(=O)(=O)c2ccccc2)cc1 | 34.6%
8 | Cc1ccc(S(=O)(=O)Nc2nc(C)cc(-n3nc(C)cc3C)n2)cc1 | 10.5%
9 | O=C1N[C@@H](Cc2ccccc2)C(=O)N2[C@H]1C[C@]1(Br)c3ccccc3N(S(=O)(=O)c3ccccc3)[C@H]21 | 12.6%
10 | COc1ccc(CCN2C(=O)C(C)=C(C)C2=O)cc1OC | -7.13%
11 | COc1ccc(N(CC(=O)Nc2cccc3ccccc23)S(C)(=O)=O)c(OC)c1 | 7.84%
12 | Cc1c(NC(=O)CSCc2ccccc2)cccc1C(=O)O | 19%
13 | C[C@@H]1NC(=O)[C@@]2(C)[C@@H](c3ccccc3)[C@H]3COc4ccccc4[C@@H]3N2C1=O | -7.28%
14 | Cc1cc(F)ccc1N1CCC(N2CCN(C)C(CCO)C2)CC1 (stereo not drawn) | -11.3%
15 | COC(=O)CN1C(=O)[C@H]2[C@@H](C3CC3)N3C(=O)CN(Cc4ccc(-c5ccccc5)cc4)C(=O)[C@@]3(Cc3ccccc3)[C@H]2C1=O | -19.5%
16 | CC(C)=CCN1CCN(CCCc2ccccc2)CC1CCO (stereo not drawn) | 26.8%
17 | CCOC(=O)c1c(C)[nH]c(=S)c(C#N)c1-c1ccccc1 | -28.7%
18 | O=C(CCc1ccccc1)Nc1ncc([N+](=O)[O-])s1 | -11.7%
19 | COC(=O)c1ccc(COc2cc([N+](=O)[O-])cc3cccnc23)cc1 | 2.3%
20 | COc1ccccc1OCCCCCCN1CCN(C)CC1 | 14.7%

Row | SMILES | inhibition
21 | O=C(Cc1c(F)cccc1Cl)Nc1ccc(-n2cnnn2)cc1 | 4.22%
22 | CN(c1ccccn1)c1ncnc2[nH]ncc12 | 2.58%
23 | Cc1ccccc1Nc1c(-c2ccccc2)nc2ncccn12 | -29.5%
24 | COc1ccccc1C1=CC(=O)C[C@H](c2ccc(F)cc2)C1 | -32.5%
25 | CCN(CC)CCCNC(=S)N(CCO)Cc1cc2cc3c(cc2[nH]c1=O)OCO3 | 4.58%
26 | O=C1NC[C@@H](c2ccccc2)OC(=O)[C@H](Cc2ccc(F)cc2)CC/C=C/C[C@H]1CC(=O)N(CCO)Cc1ccccc1 | 4.53%
27 | CC(C)(C)OC(=O)C[C@H]1C/C=C\C[C@@H](CC(=O)N[C@H](CO)Cc2ccccc2)C(=O)NC[C@@H](c2ccccc2)OC1=O | 20.4%
28 | COc1ccc(N2CCN(C(=O)c3cccs3)CC2)cc1 | -16.6%
29 | COc1ccccc1C(=O)Nn1cnnc1 | -1.75%
30 | CCOc1ccc2ccccc2c1/C=N/NC(=O)c1c(C)cc(C)[nH]c1=O | 23.8%
31 | COc1cc(NC(=O)c2ccc(-c3csc(C)n3)cc2)c(OC)cc1Cl | -9.66%
32 | CN(C(=O)c1cccc(NC(=O)Cc2ccc([N+](=O)[O-])cc2)c1)C1CCC1 | -9.69%
33 | O=C(CN1CCCCCC1)Nc1c(Cl)cc(Cl)cc1Cl | -23.1%
34 | Nc1nnnn1/N=C/c1cc([N+](=O)[O-])ccc1O | -1.33%
35 | Cc1ccccc1NC(=O)N1CCCC1C(=O)NCc1ccccc1 (stereo not drawn) | 1.78%
36 | Cc1cc(N/N=C\c2ccc(Br)cc2)nc(-n2nc(C)cc2C)n1 | -0.66%
37 | COc1ccc(C)cc1NC(=O)CNCc1cccs1 | 7.68%
38 | COc1ccc(CCNC(=O)C2CCCN2C(=O)Nc2ccccc2)cc1OC (stereo not drawn) | 11.4%
39 | Cc1nc([N+](=O)[O-])cn1CC(=O)Nc1ccc(Cl)cc1 | 2.38%
40 | Cc1cc(F)ccc1NC(=O)C(C)n1c2ccccc2c2nc(=O)cc(C)n21 (stereo not drawn) | -11.9%

Row | SMILES | inhibition
41 | Cc1ccc(C)c(SCc2nc3sc(C(=O)O)c(C)c3c(=O)[nH]2)c1 | 8.97%
42 | CCC(CO)Oc1cc(NC(=O)c2cccc(F)c2)c2ncn(C(C)C)c2c1 (stereo not drawn) | -8.65%
43 | Cc1cc2nc3n(c2cc1C)CC1CC(C(=O)NCCC(C)C)N(C)C31 (stereo not drawn) | 6.88%
44 | Cc1ccc(C(=O)NNC2=Nc3cc([N+](=O)[O-])ccc3OC2)cc1 | 5.16%
45 | CCN(CC)S(=O)(=O)c1ccc(NC(=O)c2cnc(C)cn2)cc1 | -1.77%
46 | CC1CCC(CN2CCN=C2N(C)C)CC1 (stereo not drawn) | -5.33%
47 | O=C(CCCCO)c1ccc(O)c(Cl)c1 | -2.03%
48 | O=C(N[C@@H](Cc1ccccc1)C(=O)OCc1ccccc1)c1nc[nH]c1C(=O)N[C@@H](Cc1ccccc1)C(=O)OCc1ccccc1 | 0.44%
49 | CC(=O)N1CCC(N(C(=O)Nc2ccc(Cl)cc2)C(C)C)CC1 | -9.52%
50 | CNC1(c2nnnn2-c2c(C)cccc2C)CCOC(C)(C)C1 (stereo not drawn) | 5.71%
51 | CC(=O)NCC(=O)NC1CCCc2c1cnn2-c1ccccc1F (stereo not drawn) | -0.98%
52 | CN(C)CCCNC(=S)N1CCC(c2nc3ccccc3[nH]2)CC1 | -17.4%
53 | COc1ccc(C(C(=O)NC(C)(C)C)N(C(=O)Cn2nnc3ccccc32)c2ccc(C(C)=O)cc2)cc1O (stereo not drawn) | 8.85%
54 | COc1cc2c(cc1OC)C(C(=O)Nc1cc(C)c(OC)c(C)c1)CC(=O)N2 (stereo not drawn) | 5.54%
55 | COc1ccc(C(=O)NC2=NCCS2)c(OC)c1 | -24.6%
56 | CCOc1cc(/C=N/Nc2cc(C)nc3ccc(C)cc23)ccc1O | 10.4%
57 | O=C(CN1CCN(c2ccc(F)cc2)CC1)Nc1ccccc1 | -14.6%
58 | CCN1N=C(c2ccccc2)CCC1=O | -22.1%
